In PubChem BioAssay (NCATS) one finds Potency data, which are given here for 17 compounds.

Results filed as inconclusive are left out. Activity calls are given as the source filed them. The call rests on the fitted dose curve; in most records, active means well fitted curve in the direction sought with a large enough effect; inconclusive means small, poorly fitted or top-dose-only effect, or another doubt; inactive means no such curve, though single readings can be large; an effect the other way counts as inactive or inconclusive.

Test [1] concerns the target N-terminal Xaa-Pro-Lys N-methyltransferase 1 (Homo sapiens) (UniProt Q9BV86). Description: qHTS Assay for Inhibitors of N-terminal methyltransferase 1 (NTMT1): LOPAC validation of the NTMT1 SAHH-coupled ThioGlo3 Assay (AID 1347143). Further: nearly all actives have a fitted effect of over 70% in size. Further: potency means the concentration at half of the fitted maximal effect. Conditions: recombinant NTMT1, SAHH-coupled ThioGlo3 fluorescence; series mostly up to 114 µM. In a few lines: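 Fluorescence read-out (excitation 340nm, emission 450nm) of SAH-derived thiol, measured via SAHH coupling and ThioGlo3, taken immediately and after a 30 min room-temperature reaction, then normalized to the background read. Enzyme: NTMT1 at 125nM; cofactor SAM 100uM in the added reagent.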

In test [2] the test system is Zika virus NS2B-NS3 protease (unlinked). Description: Optimization of GU AMC qHTS for Zika virus inhibitors: Unlinked NS2B-NS3 protease assay (AID 1347151). Further: nearly all actives have a fitted effect of over 80% in size. Further: potency means the concentration at half of the fitted maximal effect. The note with it: recombinant ZIKV NS2B-NS3 protease, fluorogenic AMC substrate; series mostly up to 52.5 µM. The gist of the method: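 Fluorescence gain (340/450 nm) over 15 min at room temperature, ~20% conversion, gave percent inhibition fitted to a 4-parameter Hill equation; enzyme was unlinked NS2B-NS3 (25 nM final), pH 8.0 Tris buffer.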

The nature of test [3]: qHTS of pediatric cancer cell lines to identify multiple opportunities for drug repurposing: Confirmatory screen for U-2 OS cells (AID 1347122). Further: potency means the concentration at half of the fitted maximal effect; nearly all actives have a fitted effect of over 65% in size. Conditions: U-2 OS osteosarcoma cell viability; series mostly up to 45.9 µM. In a few lines: (§1)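 Cells (500-1,000/well) in growth media were settled 5 h at 37 degrees C, then given compounds for 48 h. Viability was read as CellTiter-Glo luminescence. Primary runs used MIPE at 11 points (0.78 nM-46 µM) and NPC at 8 points (0.59 nM-46 µM); follow-ups used 11 points.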

A short description of test [4]: qHTS of pediatric cancer cell lines to identify multiple opportunities for drug repurposing: Confirmatory screen for Rh41 cells (AID 1347123).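 Further: potency means the concentration at half of the fitted maximal effect; 48 h compound exposure; nearly all actives have a fitted effect of over 60% in size.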 The note with it: Rh41 rhabdomyosarcoma cells, viability/cytotoxicity qHTS; series mostly up to 45.9 µM. In a few lines: as §1
Test [5] can be described thus: qHTS of pediatric cancer cell lines to identify multiple opportunities for drug repurposing: Confirmatory screen for Rh18 cells (AID 1347125). Further: nearly all actives have a fitted effect of over 55% in size. Further: potency means the concentration at half of the fitted maximal effect. The note with it: Rh18 rhabdomyosarcoma cells, viability; series mostly up to 45.9 µM. In a few lines: as §1
The nature of test [6]: qHTS of pediatric cancer cell lines to identify multiple opportunities for drug repurposing: Confirmatory screen for Rh30 cells (AID 1347126). Further: potency means the concentration at half of the fitted maximal effect; nearly all actives have a fitted effect of over 55% in size. The note with it: Rh30 rhabdomyosarcoma cell viability; series mostly up to 45.9 µM. The gist of the method: as §1
The target in test [7] is Furin (Homo sapiens) (UniProt P09958). Nature of the test: Furin counterscreen qHTS for Zika virus inhibitors (AID 1347149). Further: nearly all actives have a fitted effect of over 70% in size. Further: potency means the concentration at half of the fitted maximal effect. Conditions: furin enzymatic counterscreen, fluorogenic substrate; series mostly up to 57.5 µM. In a few lines: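 Fluorogenic cleavage of BOC-RVRR-AMC (2 microM final, Km ~15 µM) was monitored (ex 340, em 450 nm) at 37C after 15 min RT preincubation of 5 nM furin with compounds in HEPES pH 7.0 buffer with CaCl2 and Triton X-100. Percent inhibition was fitted to a 4-parameter Hill curve.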

Test [8] can be described thus: qHTS of pediatric cancer cell lines to identify multiple opportunities for drug repurposing: Confirmatory screen for OHS-50 cells (AID 1347128).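 Further: compound exposure lasted 48 h at 37 degrees C; nearly all actives have a fitted effect of over 55% in size.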 The note with it: OHS-50 osteosarcoma cells viability; series mostly up to 45.9 µM. The gist of the method: as §1

Chain of Furin (Homo sapiens) (P09958 whole entry, looked up): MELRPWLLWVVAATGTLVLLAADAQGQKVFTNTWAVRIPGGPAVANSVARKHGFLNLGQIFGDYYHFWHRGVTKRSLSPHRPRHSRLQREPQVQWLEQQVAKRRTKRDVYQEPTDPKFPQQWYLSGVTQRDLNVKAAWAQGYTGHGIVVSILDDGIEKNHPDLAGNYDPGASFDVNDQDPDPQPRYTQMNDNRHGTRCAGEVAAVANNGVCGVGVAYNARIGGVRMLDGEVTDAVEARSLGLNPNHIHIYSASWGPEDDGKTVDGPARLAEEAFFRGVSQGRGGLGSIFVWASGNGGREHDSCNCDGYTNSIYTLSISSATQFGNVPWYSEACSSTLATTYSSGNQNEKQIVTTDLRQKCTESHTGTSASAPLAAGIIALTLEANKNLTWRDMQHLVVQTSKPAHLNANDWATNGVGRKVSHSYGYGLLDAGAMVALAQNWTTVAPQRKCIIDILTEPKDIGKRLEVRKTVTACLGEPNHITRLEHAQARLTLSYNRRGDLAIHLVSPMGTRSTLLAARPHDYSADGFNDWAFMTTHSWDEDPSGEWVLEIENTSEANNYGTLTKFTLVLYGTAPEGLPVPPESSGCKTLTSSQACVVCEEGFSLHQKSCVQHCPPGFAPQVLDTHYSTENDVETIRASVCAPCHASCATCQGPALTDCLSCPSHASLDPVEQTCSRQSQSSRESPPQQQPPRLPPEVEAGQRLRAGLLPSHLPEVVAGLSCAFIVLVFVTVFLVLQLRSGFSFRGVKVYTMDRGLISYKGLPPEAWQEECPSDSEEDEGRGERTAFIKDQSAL
Chain of N-terminal Xaa-Pro-Lys N-methyltransferase 1 (Homo sapiens) (Q9BV86 whole entry, looked up): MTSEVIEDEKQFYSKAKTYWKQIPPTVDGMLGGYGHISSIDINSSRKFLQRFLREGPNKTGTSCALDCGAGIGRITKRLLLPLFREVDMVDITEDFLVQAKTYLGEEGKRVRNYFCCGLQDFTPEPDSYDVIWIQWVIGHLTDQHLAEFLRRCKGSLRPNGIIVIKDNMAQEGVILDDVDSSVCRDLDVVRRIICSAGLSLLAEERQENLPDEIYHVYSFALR

Consider `CCCC1O[C@@H]2C[C@H]3[C@@H]4CCC5=CC(=O)C=C[C@]5(C)[C@H]4[C@@H](O)C[C@]3(C)[C@]2(C(=O)CO)O1` (stereo not given in full), for which the Potency result in test [1] and in test [2] was “inactive” in each case.
On to `CC(CCc1ccccc1)NCC(O)c1ccc(O)c(C(N)=O)c1` (stereo not given), for which the Potency in test [1] was 56.2 µM (active); in test [2], 26.7 µM (active).
In the same order, the values of `N[C@H](CO)C(=O)O` are “inactive” and “inactive”.
For `COc1c(C)c2c(c(O)c1C/C=C(\C)CCC(=O)O)C(=O)OC2`, the Potency was 1.85 µM (active) in test [3]; 1.17 µM (active) in test [4]; 1.31 µM (active) in test [5]; 1.31 µM (active) in test [6]; 24.1 µM (active) in test [2]. The Potency result in test [7] is “inactive”.
For `Oc1c(Cl)cc(Cl)cc1Sc1cc(Cl)cc(Cl)c1O`, in test [7], the Potency result is “inactive”.
Consider `COC(=O)[C@H]1[C@H]2C[C@H]3c4[nH]c5ccccc5c4CCN3C[C@H]2CC[C@@H]1O`, for which the Potency result in test [2] is “inactive”.
For `CC(C)C[C@H]1C(=O)N2CCC[C@H]2[C@]2(O)O[C@](NC(=O)[C@@H]3C=C4c5cccc6[nH]c(Br)c(c56)C[C@H]4N(C)C3)(C(C)C)C(=O)N12`, the Potency is 56.2 µM (active) in test [1] and 11.9 µM (active) in test [2].
In the same order, the values of `CC(C)COC(=O)OCN1C(=O)CN(CCN2CC(=O)N(COC(=O)OCC(C)C)C(=O)C2)CC1=O` are “inactive” and “inactive”.
With `C[C@@H]1C(=O)NC2=Nc3cccc(Cl)c3CN21`, the Potency entry in test [1] and in test [2] was “inactive” each time.
With `CC1(C)CCC(NC(=O)[C@@H](N)CCC(=O)O)CC1`, the Potency entry in test [1] and in test [2] was “inactive” throughout.
In the case of `O=C1CCC(c2ccc(-n3ccnc3)cc2)=NN1`, the Potency result in test [1] and in test [2] was “inactive” throughout.
On to `Nc1nc2ncc(CNc3ccc(C(=O)N[C@@H](CCC(=O)O)C(=O)O)cc3)nc2c(=O)[nH]1`, for which the Potency in test [7] was 21.5 µM (active).
With `CCOc1ccc2nc3cc(N)ccc3c(N)c2c1`, the Potency was 0.585 µM (active) in test [3] and 14.7 µM (active) in test [4]. Further, the Potency entry in test [5] and in test [8] was “inactive” in each case.
Turning to `O=C(Nc1ccc(Oc2ccc(Cl)cc2)c(Cl)c1)c1cc(I)cc(I)c1O`, in test [7], the Potency entry is “inactive”.
As to `CCC(NC(C)C)C(O)c1ccc(O)c(O)c1` (stereo not given), the Potency entry in test [2] was “inactive”.
Turning to `CC(=O)O[C@H]1C[C@@H]2CC[C@@H]3[C@H](CC[C@@]4(C)[C@H]3C[C@H]([N+]3(C)CCCCC3)[C@@H]4OC(C)=O)[C@@]2(C)C[C@@H]1[N+]1(C)CCCCC1`, the Potency result in test [1] and in test [2] was “inactive” each time.
As for `Nc1cc(Cl)c(NC2=NCCN2)c(Cl)c1`, the Potency entry in test [1] and in test [2] was “inactive” in each case.
